Structures are written as SMILES. “And” between values parts separate entries of the source, which are not always exact repeats. Identical values can stand only once. Results filed as inconclusive are left out. More than one record can exist for a structure, and the calls need not agree. The source made the active and inactive calls. Unless noted, calls come from the whole dose curve; as a rule, active = well fitted curve in the direction sought with a large enough effect in the repeat runs; inconclusive = weak or mixed curves; inactive = no such curve, though single readings can be large; an effect the other way counts as inactive or inconclusive.

The nature of test [1]: qHTS assay to identify small molecule antagonists of the glucocorticoid receptor (GR) signaling pathway - cell viability counter screen (AID 720693). Note: nearly all actives have a fitted effect of over 55% in size. The note with it: GR-bla HeLa viability, CellTiter-Glo luminescence, 18 h, with 5 nM dexamethasone present; series mostly up to 58.5 µM.
Test [2] is described as follows: qHTS assay for identifying genotoxic compounds that show differential cytotoxicity against isogenic chicken DT40 cell lines with known DNA damage response pathways - Rev3 mutant cell line (AID 743014). Note: nearly all actives have a fitted effect of over 55% in size. Note: potency is the fitted concentration of half-maximal effect. The note with it: chicken DT40 Rev3-/- viability, CellTiter-Glo, 40 h; series mostly up to 68.4 µM.
The nature of test [3]: qHTS assay to identify small molecule antagonists of the androgen receptor (AR) signaling pathway using the MDA cell line - cell viability counter screen (AID 743041; note: nearly all actives have a fitted effect of over 45% in size). The following applies: MDA-kb2 viability, CellTiter-Fluor, 16 h, cells co-treated with R1881 androgen agonist; series mostly up to 70.3 µM. In a few lines: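 Cytotoxicity counter screen: MDA-kb2 AR-luc cells, compound + R1881, 16 h, 37C, 0% CO2; CellTiter-Fluor added at 15.5 h, fluorescence read after 30 min.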
A general note: qHTS replaces the single test concentration by a dilution series.

The nature of test [4]: qHTS assay for identifying genotoxic compounds that show differential cytotoxicity against isogenic chicken DT40 cell lines with known DNA damage response pathways - wild type cell line (AID 743012). Note: nearly all actives have a fitted effect of over 60% in size. Note: potency is the fitted concentration of half-maximal effect. The following applies: DT40 wild type chicken cells viability, CellTiter-Glo, 40 h; series mostly up to 68.4 µM. The gist of the method:
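Cytotoxicity in repair-proficient parental chicken DT40 cells serves as the comparator for Rad54/Ku70- and Rev3-deficient lines. Cells were exposed to compounds for 40 h at 37 C/5% CO2, and ATP-based luminescence (CellTiter-Glo) measured viability.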

A short description of test [5]: qHTS assay for identifying genotoxic compounds that show differential cytotoxicity against isogenic chicken DT40 cell lines with known DNA damage response pathways - Rad54/Ku70 mutant cell line (AID 743015). Note: nearly all actives have a fitted effect of over 60% in size. Note: potency is the fitted concentration of half-maximal effect. The note with it: DT40 Rad54/Ku70 mutant viability, CellTiter-Glo, 40 h; series mostly up to 66.8 µM.
Test [6] is described as follows: qHTS assay to identify small molecule antagonists of the androgen receptor (AR) signaling pathway - cell viability counter screen (AID 743033; note: nearly all actives have a fitted effect of over 45% in size; note: potency is the fitted concentration of half-maximal effect). The following applies: AR-bla HEK293 viability, CellTiter-Glo luminescence, 16 h; series mostly up to 58.5 µM.
For test [7], the target named is Androgen receptor (Homo sapiens) (UniProt P10275). Put plainly: qHTS assay to identify small molecule agonists of the androgen receptor (AR) signaling pathway using the MDA cell line (AID 743040; note: nearly all actives have a fitted effect of over 20% in size). The note with it: MDA-kb2 AR-luc cells, MMTV luciferase, 16 h; series mostly up to 70.3 µM. The gist of the method:
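Luciferase read-out, ONE-Glo, 30 min RT. Cells: MDA-kb2 AR-luc, MMTV promoter with AR and GR response elements. Compound exposure 16 h, 37C, 0% CO2, after 5 h pre-incubation. qHTS agonist mode.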

Test [8] has the same target. The experiment in a line: qHTS assay to identify small molecule antagonists of the androgen receptor (AR) signaling pathway using the MDA cell line (AID 743042; note: nearly all actives have a fitted effect of over 55% in size). The note with it: MDA-kb2 AR-luc, MMTV luciferase, R1881 antagonist, 16 h; series mostly up to 70.3 µM. The gist of the method: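 MDA-kb2 breast carcinoma cells carrying MMTV-luciferase (AR/GR responsive) were co-treated with compounds and the agonist R1881 for 16 h at 37C. Inhibition read as ONE-Glo luminescence; CellTiter-Fluor fluorescence measured in parallel for cytotoxicity.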

Test [9] has the same target. Put plainly: qHTS assay to identify small molecule antagonists of the androgen receptor (AR) signaling pathway (AID 743035; active = well fitted inhibition curve with a large enough effect in the signal ratio in the repeat runs, not every such curve was filed as active; the % refers to the signal ratio). The following applies: HEK293 AR-UAS-bla, R1881-stimulated, beta-lactamase FRET, 16 h; series mostly up to 58.5 µM. In a few lines:
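Steps: seed AR-UAS-bla GripTite HEK293 cells, incubate 4 h at 37C; pin in test compound, then add agonist R1881; incubate 16 h at 37C; add LiveBLAzer B/G FRET substrate, 2 h at room temperature; read fluorescence.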

Test [10] has the same target. The experiment in a line: qHTS assay to identify small molecule agonists of the androgen receptor (AR) signaling pathway (AID 743036; active = well fitted activation curve with a large enough effect in the signal ratio in the repeat runs, with a control signal flat, not every such curve was filed as active; the % refers to the signal ratio). The following applies: HEK293 AR-UAS-bla GripTite, beta-lactamase FRET ratio, 16 h; series mostly up to 62.4 µM. The gist of the method: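 Activation was read as beta-lactamase FRET signal from LiveBLAzer B/G substrate, added for 2 h at room temperature. Before that, GeneBLAzer AR-UAS-bla GripTite (HEK293) cells had 16 h compound exposure at 37C.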
% is set by controls: 0 for no effect and ±100 for the full control effect.

Chain of Androgen receptor (Homo sapiens) (P10275 whole entry, looked up): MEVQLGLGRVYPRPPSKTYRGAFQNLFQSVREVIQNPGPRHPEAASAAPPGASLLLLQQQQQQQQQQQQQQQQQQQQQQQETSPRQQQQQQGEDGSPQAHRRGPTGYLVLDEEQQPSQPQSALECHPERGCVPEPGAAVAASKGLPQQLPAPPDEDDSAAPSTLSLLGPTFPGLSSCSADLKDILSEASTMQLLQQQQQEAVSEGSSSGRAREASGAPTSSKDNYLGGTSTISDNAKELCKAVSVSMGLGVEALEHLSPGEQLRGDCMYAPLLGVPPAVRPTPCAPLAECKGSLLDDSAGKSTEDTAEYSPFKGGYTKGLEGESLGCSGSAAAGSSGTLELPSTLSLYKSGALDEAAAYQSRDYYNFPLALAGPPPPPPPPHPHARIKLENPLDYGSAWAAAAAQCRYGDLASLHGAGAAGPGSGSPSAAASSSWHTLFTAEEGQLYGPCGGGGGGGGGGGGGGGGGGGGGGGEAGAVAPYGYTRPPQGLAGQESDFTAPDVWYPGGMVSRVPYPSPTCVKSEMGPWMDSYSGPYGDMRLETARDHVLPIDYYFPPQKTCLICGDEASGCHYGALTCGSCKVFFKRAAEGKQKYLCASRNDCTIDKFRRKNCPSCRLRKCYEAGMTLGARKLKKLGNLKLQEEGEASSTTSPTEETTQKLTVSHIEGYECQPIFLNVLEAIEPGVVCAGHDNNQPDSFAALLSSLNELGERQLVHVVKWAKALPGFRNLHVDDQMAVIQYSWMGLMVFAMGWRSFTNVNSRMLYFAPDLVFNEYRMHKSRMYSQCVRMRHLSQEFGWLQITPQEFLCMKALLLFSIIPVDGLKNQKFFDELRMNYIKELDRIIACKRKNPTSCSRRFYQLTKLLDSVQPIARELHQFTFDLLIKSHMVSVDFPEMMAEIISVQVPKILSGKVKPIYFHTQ

Take `CN(C(=O)c1c(O)c2ccccc2n(C)c1=O)c1ccccc1`: in test [1], the molecule was called inactive. Further, the Potency result in test [2] and in test [3] was “inactive” throughout.

Regarding `COC(=O)NN`, the Potency result in [4], in [2], in test [5], in test [6] and in [3] was “inactive” throughout.

For the molecule `O=c1cc(-c2ccccc2)oc2ccccc12`, the Potency is 21.7 µM (active) in test [4]; 48.6 µM (active) and 43.1 µM (active) in [2]; 56.9 µM (active) in [5]. Moreover, the Potency entry in test [6], in test [7], in [3] and in test [8] was “inactive” each time.

As for `O=C(O)CN(CCOCCOCCN(CC(=O)O)CC(=O)O)CC(=O)O`, in test [1], the molecule was called inactive. Moreover, the Potency entry in test [2], in [5], in test [6] and in [3] was “inactive” throughout.

On to `c1ccc([C@H]2CN3CCSC3=N2)cc1`, for which the molecule was classed as inactive in test [1]. Moreover, the Potency result in [6] and in [3] was “inactive” in each case.

As to `O=c1[nH]c(=O)n([C@H]2C[C@H](O)[C@@H](CO)O2)cc1I`, the molecule was called inactive in test [1]. In addition, the Potency in [2] was 1.8 µM (active); in [5], 2.02 µM (active). For the same molecule, in [3], the Potency entry was “inactive”.

Consider `COC(=O)CC(C)=O`, for which the outcome in [1] was inactive. Also, the Potency entry in [2], in [5], in [6] and in test [3] was “inactive” in each case.

For the molecule `CO[Si](CCCOCC1CO1)(OC)OC` (centres undefined), the molecule was called inactive in [1]. Also, the Potency in [2] is 38.6 µM (active). Moreover, the Potency result in [6] and in test [3] was “inactive” throughout.

On to `NC(=O)c1ccc(N)cc1`, for which, in [1], the outcome was inactive. Also, the Potency entry in [2], in test [5], in [6] and in [3] was “inactive” in each case.

Consider `O=C1NC(=O)[C@@]2(CCOc3ccc(F)cc32)N1`, for which, in [1], the outcome was inactive. The Potency result in [5], in test [6] and in test [3] was “inactive” in each case.

As for `Cc1ccc(=O)n(-c2ccccc2)c1`, the call in test [1] was inactive. Also, the Potency entry in test [6] and in [3] was “inactive” throughout.

For `CN1CCC(=C2c3ccccc3CC(=O)c3sccc32)CC1`, the call in test [1] was inactive. The Potency entry in [6] and in test [3] was “inactive” throughout.

In the case of `CCCCCSCCCCC`, the result in test [1] was inactive. Moreover, in [2], the Potency is 61.1 µM (active). For the same molecule, the Potency result in [6] and in [3] was “inactive” in each case.

As to `CCC(=O)OC(C)c1ccccc1` (centres undefined), in test [1], the molecule was classed as inactive. Also, the Potency result in test [2], in [5], in test [6] and in [3] was “inactive” in each case.

For `CCCc1cc(C(N)=S)ccn1`, the call in test [1] was inactive. Besides, the Potency result in test [2], in test [5], in test [6] and in test [3] was “inactive” each time.

`O=C(O)CCCl`: in [1], the result was inactive. The Potency result in [2] and in [6] was “inactive” throughout.

For the molecule `CCCCCCCCCCCCCC=O`, the viability change, negative = cytotoxic was -0.799% [at 7.04 µM] (inactive) in test [1] and -4.68% [at 8.47 µM] (inactive) in test [3]. Moreover, the activity change, negative = cytotoxicity was -24.1% [at 8.55 µM] (inactive) in test [5] and 5.83% [at 7.04 µM] (inactive) in test [6].

In the case of `CC(=O)CC(C)(C)C1CCCCC1`, in test [1], the outcome was inactive. Further, the Potency result in [5], in test [6] and in [3] was “inactive” each time.

As for `CCCC(=O)O[C@]1(C(=O)CO)CC[C@H]2[C@@H]3CCC4=CC(=O)CC[C@]4(C)[C@H]3[C@@H](O)C[C@@]21C`, the Potency result in [4], in test [2], in test [5] and in test [3] was “inactive” in each case.

On to `C=CCOCC(CC)(CO)COCC=C`, for which the molecule was classed as inactive in test [1]. The Potency result in test [2], in test [5], in test [6] and in test [3] was “inactive” throughout.

As to `CC(=O)OC/C=C(\C)CC/C=C(\C)CCC=C(C)C`, the molecule was classed as inactive in test [1]. For the same molecule, the Potency in test [2] and in test [5] was 61.1 µM (active) throughout. In addition, the Potency result in [6] and in test [3] was “inactive” in each case.

As for `FC1(F)C(F)(F)C(F)(F)C2(F)C(F)(F)C(F)(F)C(F)(F)C(F)(F)C2(F)C1(F)F` (centres undefined), the result in [1], in [9] and in [10] was inactive. In addition, the Potency in test [5] was 21.1 µM (active). Also, the Potency entry in [6], in [7], in test [3] and in test [8] was “inactive” each time.

`CCCCC(CC)COC(=O)c1ccccc1O` (centres undefined): the call in [1] was inactive. In addition, the Potency entry in test [2], in test [5], in test [6] and in test [3] was “inactive” each time.

As for `COc1cc(C(=O)N2CCCCCCC2)cc(OC)c1OC`, the result in test [1] was inactive. Further, the Potency entry in test [6] and in [3] was “inactive” each time.

In the case of `Nc1cc(=O)[nH]c(N)n1`, the result in test [1] was inactive. The Potency result in test [2], in test [5], in test [6] and in [3] was “inactive” each time.

As to `CC(=O)Nc1c(I)cc(I)c(C(=O)O)c1I`, the Potency result in [4], in test [2], in test [5] and in test [3] was “inactive” each time.

On to `CCOC(=O)c1c(C)n(C)c2ccc(O)cc12`, for which the molecule was classed as inactive in [1]. Further, the Potency result in test [5], in test [6], in [7], in test [3] and in [8] was “inactive” throughout.

Regarding `CC(C)NC(=O)NC(C)C`, the outcome in test [1], in test [9] and in [10] was inactive. In addition, the Potency entry in test [2], in test [6], in test [7], in [3] and in test [8] was “inactive” each time.

Turning to `NC(=O)c1ccc([N+](=O)[O-])cc1`, in [1], the molecule was classed as inactive. Besides, the Potency entry in test [2], in [6] and in test [3] was “inactive” throughout.

Regarding `CC(=O)OCC(=O)[C@@]1(O)CC[C@H]2[C@@H]3CCC4=CC(=O)CC[C@]4(C)[C@H]3C(=O)C[C@@]21C`, the result in test [1] was inactive. Besides, the Potency entry in test [2], in test [5], in test [6] and in test [3] was “inactive” each time.

With `N#Cc1ccc(C2CCCc3cncn32)cc1` (centres undefined), in [1], the molecule was called inactive. Besides, the Potency result in [2], in test [6] and in test [3] was “inactive” each time.

As for `CC(=O)N(CC(O)CO)c1c(I)c(C(=O)NCCO)c(I)c(C(=O)NCC(O)CO)c1I` (centres undefined), in [1], the result was inactive. In addition, the Potency entry in test [2], in [5], in [6] and in [3] was “inactive” each time.

With `OCCCC1CCCCC1`, the molecule was called inactive in test [1]. The Potency result in test [2], in [5], in test [6] and in test [3] was “inactive” in each case.

With `COC(=O)C1=C(C)NC(C)=C(C(=O)OC)C1c1ccccc1[N+](=O)[O-]`, the molecule was classed as inactive in test [1]. For the same molecule, the Potency entry in test [6] was “inactive and 49 µM (active)”. In addition, the Potency result in test [3] is “inactive”.

On to `O=C1OC(=O)C2CCCCC12` (centres undefined), for which the molecule was called inactive in [1]. Further, the Potency entry in test [2], in [5], in test [6] and in test [3] was “inactive” throughout.

For the molecule `CCCCCCCCCCCCN(CCCCCCCCCCCC)CCCCCCCCCCCC`, the molecule was called inactive in test [1]. Further, the Potency result in [5], in test [6] and in test [3] was “inactive” each time.

For `CS(=O)(=O)O`, the Potency entry in test [2], in test [6], in [7] and in [3] was “inactive” throughout. The call in test [9] and in test [10] was inactive.

For `N=c1nc(N2CCCCC2)cc(N)n1O`, the result in [1] was inactive. For the same molecule, the Potency result in [5], in [6] and in test [3] was “inactive” throughout.

The values above are taken from PubChem BioAssay (Tox21).
